Test results from PubChem BioAssay (NCATS).
Results filed as inconclusive are left out. Where a call stands in place of a potency, no number is given. Activity calls are given as the source filed them. The call rests on the fitted dose curve; in most records, active means well fitted inhibition curve with a large enough effect; inconclusive means small, poorly fitted or top-dose-only effect; inactive means no such curve, though single readings can be large or run the other way.

test system: Zika virus NS2B-NS3 protease (linked construct); assay: Primary screen NINDS Rhodamine qHTS for Zika virus inhibitors (AID 1347160); details: purified NS2B-NS3 protease, Rhodamine110 substrate fluorescence; series mostly up to 33.1 µM; further: nearly all actives have a fitted effect of over 55% in size
How it was run: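 Rhodamine110-peptide cleavage (1.5 µM substrate) by 25 nM linked NS2B-NS3 enzyme at pH 8.0 (Tris, Tween 20), after 15 min RT preincubation with compounds; 15-min fluorescence change normalized to controls and Hill-fitted.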
Potency means the concentration at half of the fitted maximal effect.

Row | SMILES | Potency
1 | CC1(C)C=Cc2c(ccc3c2[N+]([O-])=C2C3(O)CC34NC(=O)C5(CCCN5C3=O)CC4C2(C)C)O1 (configuration not stated) | inactive
2 | CC[C@@H]1C(=O)O[C@]23C=C[C@@H]4C(C(=O)OC)=CO[C@H](O[C@@H]12)[C@@H]43 | inactive
3 | CC(C)C1CCC(CO)=CC1/C=C(\CO)C(=O)OCC1(O)CCC(C(C)C)C2C=C(C(=O)O)COC(=O)C21 (configuration not stated) | inactive
4 | CC(C)Oc1ccc(-c2nc(-c3cccc4c3CCC4NCCC(=O)O)no2)cc1C#N (configuration not stated) | inactive
5 | C/C(=C\C(=O)C(C)C1CCC2C3=C(CCC21C)C1(C)CCC(=O)C(C)(C)C1(O)CC3)C(C)(C)O (configuration not stated) | 14.1 µM (active)
6 | C=CC(C)(O)CC/C=C(\C)C(=O)O[C@@H]1[C@@H](O)[C@H](OC(C)(C=C)CC/C=C(\C)C(=O)O)O[C@H](CO)[C@H]1OC(=O)/C(C)=C/CCC(C)(O)C=C (some centres not stated) | inactive
7 | CO[C@H]1c2cc(C(C)C)c(O)c(O)c2[C@@]23CCCC(C)(C)C2[C@@H]1OC3=O (some centres not stated) | inactive
8 | C[C@H]1CCN2C[C@]34C[C@@]5(C(=O)Nc6c5ccc5c6OC=CC(C)(C)O5)C(C)(C)C3C[C@]12C(=O)N4C (some centres not stated) | inactive
9 | CC1(C)CC[C@]2(C(=O)O)[C@H](O)C[C@]3(C)C(=CCC4[C@@]5(C)CC[C@H](O[C@@H]6OC[C@@H](O)[C@H](O)[C@H]6O)[C@@](C)(C(=O)O)C5CC[C@]43C)[C@@H]2C1 (some centres not stated) | inactive
10 | CC(C)=CC[C@H]1O[C@]2(O)C([C@H]3CCC4[C@@]5(C)CC[C@H](O[C@@H]6O[C@H](CO)[C@H](O)[C@H](O[C@@H]7O[C@H](CO)[C@@H](O)[C@H](O)[C@H]7O)[C@H]6O[C@@H]6O[C@@H](C)[C@H](O)[C@@H](O)[C@H]6O)C(C)(C)C5CC[C@@]4(C)[C@]3(C)[C@H]2O)[C@@]1(C)O (some centres not stated) | inactive
11 | Cc1ncc([N+](=O)[O-])n1C[C@H](O)CN1CCOCC1 | inactive
12 | CC1OC(OC2C(OC3C(O[C@H]4CC[C@@]5(C)C(CC[C@]6(C)C5C(=O)CC5=C7CC(C)(C)CC(O)[C@]7(C)CC[C@]56C)C4(C)C)OC(C(=O)O)C(O)C3O)OCC(O)C2O)C(O)C(O)C1O (some centres not stated) | inactive
13 | CC1(C)CC[C@]2(C(=O)O)CC[C@]3(C)C(=CCC4[C@@]5(C)CC[C@H](O)C(C)(C)C5CC[C@]43C)C2C1 (some centres not stated) | inactive
14 | COc1cccc(OC)c1-c1nc(C(=O)N[C@@H](CC(C)C)C(=O)O)cn1-c1ccnc2cc(Cl)ccc12 | inactive
15 | C=C(C(=O)O)[C@H]1C[C@]2(C)C(=O)CC[C@]23O[C@H]1C[C@@H]3C | inactive
16 | Cn1c2ccc(NC(=O)c3ccccc3)cc2c(=O)n2nc(C(=O)O)cc12 | inactive
17 | CC1=CC(=O)CC(C)(C)C1/C=C/C(C)OC1OC(COC2OCC(O)C(O)C2O)C(O)C(O)C1O (configuration not stated) | inactive
18 | CC12CC(c3ccoc3)OC(=O)C1CCC1(C)C2CCC(O)C1(C)O (configuration not stated) | inactive
19 | NC1(c2ccc(NC(=O)c3ccnc(-c4cc(C(=O)O)ccn4)c3)cc2)CC1 | inactive
20 | CC(=O)O[C@@H]1[C@H](OC(C)=O)C[C@@]2(C)C(CC[C@@H](C)[C@]23Cc2c(O)cc4c(c2O3)CN([C@@H](CCC(=O)O)C(=O)O)C4=O)C1(C)C (some centres not stated) | inactive
21 | C=CC(C)(O)CCC1C(C)(O)CCC2C(C)(C)CCCC21C (configuration not stated) | inactive
22 | C=C(COC(=O)C(C)C)C1Oc2cc(C(C)=O)ccc2C1OC(=O)C(C)C (configuration not stated) | inactive
23 | CC1(C)CC[C@]2(C(=O)O[C@@H]3O[C@H](CO)[C@@H](O)[C@H](O)[C@H]3O)CC[C@]3(C)C(=CCC4[C@@]5(C)CC[C@H](O[C@@H]6O[C@H](C(=O)O)[C@@H](O)[C@H](O)[C@H]6OC6OC(CO)C(O)C(O)C6O)C(C)(C)C5CC[C@]43C)[C@@H]2C1 (some centres not stated) | inactive
24 | CC/C=C\C(O)C(O)C1=C(C)C(=O)C2(O1)C(=O)NC(OC)(C(=O)c1ccccc1)C2O (configuration not stated) | inactive
25 | CC1C2=CC(=O)OC2(O)CC2C1CCC1C(C)(C)CCC(O)C21C (configuration not stated) | inactive
26 | C/C(=C\CCC1(C)C2CC3C(C2)C31C)C(=O)O (configuration not stated) | inactive
27 | C=C1C(O)CCC2(C)CC3(OC)OC(=O)C(C)=C3CC12 (configuration not stated) | inactive
